The text below walks through data of PubChem BioAssay AID1458 (National Center for Advancing Translational Sciences (NCATS), 2008).

The whole screen tested about 210,000 compounds, of which about 5,900 (2.8%) were called active. Where a call stands in place of a potency, no number is given. Another 5% or so got no clear call; they are omitted. Calls come from the whole dose curve; as a rule, active = well fitted activation curve with a large enough effect; inconclusive = small, poorly fitted or top-dose-only effect; inactive = no such curve, though single readings can be large or run the other way. This excerpt belongs to a sample that is enriched for actives.
Potency is the fitted concentration of half-maximal effect.

The experiment can be described thus: qHTS Assay for Enhancers of SMN2 Splice Variant Expression. Note: nearly all actives have a fitted effect of over 55% in size. The following applies: HEK293 SMN2-luciferase splicing reporter, luminescence, 30-36 h; series mostly up to 46.1 µM. An excerpt: NIH Chemical Genomics Center [NCGC] NIH Molecular Libraries Probe Production centers Network [MLPCN] MLPCN Grant: R03 MH084179-01 Assay Submitter (PI): Elliot Androphy NCGC Assay Overview: Spinal muscular atrophy (SMA) is caused by insufficient levels of the survival motor neuron protein SMN. The SMN locus on chromosome 5q13 contains two inverted copies of SMN called SMN1 and SMN2 which are 99% identical at the amino acid level. SMN1 is a fully functional protein and SMN2 skips exon 7 90% of the time. Skipping of exon 7 produces non-functional protein product. 10% of the SMN2 protein includes exon 7 and is fully functional. In the SMA disease state, mutations in the SMN1 locus are the cause of the disease state. Because only 10% of SMN2 is of the fully functional form, it is not sufficient to overcome the deficiency produced by the loss of the SMN1 product. A therapy that either increase the amount of SMN2 product made or to increase the inclusion of exon 7 has been proposed for the treatment of SMA. We have designed an assay to identify small molecules that can increase the amount of functional SMN2 product by appending a luciferase reporter gene after the native SMN2 gene, such that inclusion of exon 7 in the expressed product places the luciferase sequence in frame, thus generating functional luciferase enzyme.
NCGC Assay Protocol Summary: This screen utilizes a luciferase reporter gene assay, combining the promoter and splicing based cassettes in tandem with the major portion of the native SMN2 cDNA, and then transfected into HEK293 cells. Compounds that increase luciferase signal presumably enhance expression of the functional SMN2 splice variant. Passaging media contained DMEM w/ glutamax (+phenol red) 10% FCS, 1x pen/strep, 200 ug/ml hygro, 1x sodium pyruvate. Assay media contained DMEM w/ glutamax (-phenol red) 10% FCS, 1x pen strep, 1x pyruvate Sequence, Parameter, Value, Description (1) Cells, […], 2000 cells/well, 1536 TC treated White solid bottom plate (2) Time, 10-12 hours, 37C 5% CO2 (3) Compound, 23 nl, MLSMR Library (4) Control Compound, 23 nL, Sodium butyrate st 4.5mM (final) conc (5) Time, 30-36 hours, 37C 5% CO2 (6) Reagent, 3 ul, One Glo (TM) from Promega (7) Time, 5-15 minutes, Room temp (8) Detector, Viewlux: luminescent read, 60 second integration, high speed 2x binning Keywords: Spinal muscular atrophy, SMA, SMN2, high throughput screening, MLSMR, MLPCN, NIH Roadmap, qHTS and NCGC
On to `O=C(CN1C(=O)COc2ccccc21)NCCN1CCc2ccccc2C1`, for which the Potency was 7.08 µM (active).

In the case of `CN(C)c1ccnc2sc3c(=O)n(Cc4ccccc4)cnc3c12`, the Potency result was “inactive”.

Take `COc1ccccc1CNc1nc2ccc(Cl)cc2n2cnnc12`: the Potency entry was “inactive”.

As to `Cc1ccc(-c2ccc(CCC(=O)O)n2-c2ccc(C(N)=O)cc2)cc1`, the Potency result was “inactive”.

Regarding `O=C(Nc1ccc2c(c1)CCC2)c1ccc(Br)s1`, the Potency was 5.62 µM (active).

Turning to `CCOc1ccc(S(=O)(=O)N(CC(=O)NCCSCc2ccc(C)cc2)c2ccccc2)cc1`, the Potency entry was “inactive”.

For `COc1cc2c(=O)c(S(=O)(=O)c3ccc(C(C)C)cc3)cn(Cc3ccccc3C)c2cc1OC`, the Potency entry is “inactive”.

For the compound `CC(C)CC(NS(=O)(=O)c1ccc2c(c1)oc(=O)n2C)C(=O)NCc1ccccc1Cl` (centres undefined), the Potency result is “inactive”.

On to `Nn1c(SCC(=O)Nc2nccs2)nncc1=O`, for which the Potency result was “inactive”.

In the case of `CCOC(=O)c1c(C)[nH]c(C(=O)NCc2ccccc2OC)c1C`, the Potency was 10 µM (active).

As for `CCOc1ccc(-c2nonc2NC(=O)c2oc3ccc(CC)cc3c2C)cc1`, the Potency entry was “inactive”.

As for `Cc1cccc(N2CCN(C(=O)c3oc(=O)c4ccccc4c3-c3ccccc3)CC2)c1C`, the Potency result is “inactive”.

Turning to `Cc1nn(-c2ccc([N+](=O)[O-])cc2)c(N)c1-c1ccccc1`, the Potency was 10 µM (active).

Consider `COc1ccc(C(CC(=O)O)NC(=O)Cc2ccccc2)cc1` (centres undefined), for which the Potency entry was “inactive”.

For the compound `COc1cc(/C=C/C2=CC(C)(C)NC(=S)N2)cc(OC)c1OC`, the Potency is 11.2 µM (active).

Take `Oc1ccccc1-c1nc(/C=C/c2ccc(F)cc2)no1`: the Potency entry is “inactive”.

Take `COc1ccccc1C(=O)CSc1cccc[n+]1[O-]`: the Potency result was “inactive”.

As for `COc1ccc(C2=NOC3(CC(=O)N(c4ccc(C)cc4)C3=O)C2)cc1` (centres undefined), the Potency entry is “inactive”.

Regarding `Cc1ccc(S(=O)(=O)NCCN2CCOCC2)cc1C`, the Potency entry was “inactive”.

Regarding `COc1ccc(OCCCC(=O)NCCc2ccccc2)cc1`, the Potency entry is “inactive”.

With `COc1ccccc1-c1nnc(SCC(=O)Nc2cc(C)on2)o1`, the Potency result is “inactive”.

As to `CCOc1ccc(OCC)c(NC(=O)c2c(C)nn(-c3ccccc3)c2-n2cccc2)c1`, the Potency entry is “inactive”.

As to `O=C(Cn1c(-c2cncs2)nc2ccccc21)NC1CCCC1`, the Potency result was “inactive”.

As to `O=C(CSc1oc(-c2ccco2)nc1S(=O)(=O)c1ccc(Cl)cc1)c1ccccc1`, the Potency result is “inactive”.

For the compound `COc1ccc(NC(=O)CCN2CCN(CCO)CC2)cc1`, the Potency result is “inactive”.

Regarding `CCOc1ccc2cc(C#N)c(SCC(=O)OC)nc2c1`, the Potency is 11.2 µM (active).

With `Cc1nonc1NC(=O)CSc1nc2ccccc2cc1C#N`, the Potency entry was “inactive”.

As to `O=C(/C=C\NCC(=O)c1ccccc1)c1ccccc1`, the Potency entry was “inactive”.

In the case of `COc1cccc(CNC(=O)CCC(=O)N2CC3CCCN3c3ccccc32)c1` (centres undefined), the Potency result was “inactive”.

In the case of `COc1ccc(Cn2c(=O)n(-c3ccccc3C)c(=O)c3c4c(sc32)CN(C(C)=O)CC4)cc1`, the Potency result is “inactive”.

Turning to `Cc1cccc(NC(=O)c2ccc3ccccc3n2)n1`, the Potency was 12.6 µM (active).

Take `CC(C)C(=O)Nc1cccc(C(=O)Nc2ccc3c(c2)OCO3)c1`: the Potency is 15.8 µM (active).

`CCC1CCCCN1S(=O)(=O)c1ccc(NC(=O)c2cc(=O)c3ccccc3o2)cc1` (centres undefined): the Potency entry is “inactive”.

With `Clc1ccc(Nc2nc(-c3cccs3)cs2)nc1`, the Potency is 14.1 µM (active).

Take `COc1ccc(OC)c(Nc2nc(-c3ccc(O)c(O)c3)cs2)c1`: the Potency is 17.8 µM (active).

Take `C(=N\n1cnnc1)/c1cccnc1`: the Potency result is “inactive”.

In the case of `COc1ccc(Nc2nc(-c3ccccc3)cs2)cc1`, the Potency was 10 µM (active).

In the case of `Cc1cc(C)cc(NC(=O)CSc2oc(-c3ccccc3)nc2S(=O)(=O)c2ccc(Cl)cc2)c1`, the Potency result is “inactive”.

On to `Cc1cccc(-n2c(C)cc(/C=N\NC(=O)c3cccs3)c2C)c1`, for which the Potency is 2 µM (active).

In the case of `CC1=C(C(=O)OCc2ccc(C)cc2)C(c2c(Cl)cccc2Cl)CC(=O)N1` (centres undefined), the Potency entry was “inactive”.

For `CCOc1ccc(-c2cc3nc(C4CCN(C(=O)OC(C)(C)C)CC4)c(C(=O)Nc4cccc(CC)c4)cn3n2)cc1`, the Potency result is “inactive”.

On to `CC(C)Sc1oc(-c2cccs2)nc1S(=O)(=O)c1ccc(Cl)cc1`, for which the Potency entry was “inactive”.

With `Cc1ccc2nc(-c3ccc(O)cc3)c(Nc3ccc4c(c3)OCO4)n2c1`, the Potency result is “inactive”.

With `COc1ccccc1-c1nnc(NC(=O)c2cccc(N3C(=O)CCC3=O)c2)o1`, the Potency entry was “inactive”.

For `COc1cccc(C(=O)Nc2nc3ccc(S(C)(=O)=O)cc3s2)c1`, the Potency result is “inactive”.

As for `COC(=O)c1ccccc1NC(=O)Cn1c(=O)n(-c2cccc(C(F)(F)F)c2)c(=O)c2c(C)c(C)sc21`, the Potency result was “inactive”.

With `Cc1cc(NC(=O)Nc2ccccc2[N+](=O)[O-])no1`, the Potency entry is “inactive”.

Turning to `Cc1ccc(-c2nnc(-c3ccc(NC(=O)c4cccs4)cc3)o2)cc1`, the Potency entry is “inactive”.

Turning to `O=C(Nc1ccn(Cc2ccc(F)cc2)n1)c1ccncc1`, the Potency result was “inactive”.

For `CCN(CC)c1ccc(C2C(C(N)=O)=C(C)Nc3nc(SCc4ccccc4)nn32)cc1` (centres undefined), the Potency entry was “inactive”.

With `O=C(Oc1cccc(NC2=NS(=O)(=O)c3ccccc32)c1)c1ccncc1`, the Potency entry was “inactive”.

For the compound `Cc1ccc(Cn2c(C)c3cnn(CC(=O)NCc4ccccc4)c(=O)c3c2C)cc1`, the Potency entry is “inactive”.

In the case of `CC(C)(C)OC(=O)N/N=C/c1ccc(C(=O)O)cc1`, the Potency entry was “inactive”.

As to `CCCCN1C(=O)c2[nH]nc(-c3ccccc3O)c2C1c1cccc(OCc2ccccc2)c1` (centres undefined), the Potency entry is “inactive”.
